In PubChem BioAssay AID1159580 (chemical genetic matrix, 2015):
“And” between values parts separate entries of the source, which are not always exact repeats. Identical values can stand only once. Among all 5,500 compounds or so, about 2,000 (36%) were called active. About 18% were inconclusive and are not listed. Cut-off read from the data, not from the text of the source: active = normalized growth mostly below about 0.91 (no sharp cut-off); inconclusive = no clear call, values can overlap the other calls; inactive = mostly above about 0.92. The list shows a part of the results.

Assay: chemical genetic growth profiling, strain panel (AID 1159580);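 note: tested at 20 µM; growth read once vehicle control cultures reached saturation at 30 °C; 1 = growth at the plate median or of vehicle wells; lower values mean less growth of the strain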
Details: S. cerevisiae deletion strains, growth OD

Measured: normalized growth

CC(=O)/C=C\[C@@H]1[C@@]2(C)CCCC(C)(C)C2CC[C@@]1(C)O (some centres not stated)
inactive: locus YAL013W, strain DEP1, hits give low values 0.964 | locus YAL021C, strain ccr4, hits give low values 0.989 | locus YAL026C, strain drs2, hits give low values 0.971 | locus YAL030W, strain snc1, hits give low values 0.974 | locus YBL061C, strain skt5, hits give low values 0.983 | locus YBR009C, strain hhf1, hits give low values 0.971 | locus YBR021W, strain FUR4, hits give low values 0.99 | locus YBR023C, strain chs3, hits give low values 0.977 | locus YBR171W, strain sec66, hits give low values 0.96 | locus YBR229C, strain ROT2, hits give low values 0.946 | locus YBR231C, strain swc5, hits give low values 0.988 | locus YBR279W, strain paf1, hits give low values 0.966 | locus YCL011C, strain gbp2, hits give low values 0.966 | locus YCL016C, strain dcc1, hits give low values 0.988 | locus YCL029C, strain bik1, hits give low values 0.985 | locus YCL061C, strain MRC1, hits give low values 0.988 | locus YCL069W, strain vba3, hits give low values 0.949 | locus YCR088W, strain abp1, hits give low values 0.986 | locus YDL005C, strain med2, hits give low values 0.971 | locus YDL035C, strain GPR1, hits give low values 0.963 | locus YDL040C, strain nat1, hits give low values 0.983 | locus YDL074C, strain BRE1, hits give low values 0.901 | locus YDL101C, strain DUN1, hits give low values 0.952 | locus YDL134C, strain PPH21, hits give low values 0.964 | locus YDL185W, strain tfp1, hits give low values 0.966 | locus YDL192W, strain arf1, hits give low values 0.98 | locus YDR001C, strain nth1, hits give low values 0.967 | locus YDR069C, strain doa4, hits give low values 0.973 | locus YDR101C, strain arx1, hits give low values 0.995 | locus YDR137W, strain rgp1, hits give low values 0.902 | locus YDR150W, strain NUM1, hits give low values 0.967 | locus YDR159W, strain sac3, hits give low values 0.922 | locus YDR162C, strain NBP2, hits give low values 0.843 | locus YDR195W, strain ref2 0.955 | locus YDR297W, strain sur2, hits give low values 0.982 | locus YDR318W, strain mcm21, hits give low values 1 | locus YDR334W, strain swr1, hits give low values 0.946 | locus YDR335W, strain msn5, hits give low values 0.981 | locus YDR388W, hits give low values 0.987 | locus YDR392W, strain spt3, hits give low values 0.842 | locus YDR502C, strain sam2, hits give low values 0.951 | locus YEL003W, strain gim4, hits give low values 0.976 | locus YEL037C, strain rad23, hits give low values 0.969 | locus YEL061C, strain CIN8 (second series), hits give low values 0.961 | locus YEL061C, strain CIN8, hits give low values 0.968 | locus YER015W, strain faa2, hits give low values 0.966 | locus YER016W, strain bim1, hits give low values 0.982 | locus YER110C, hits give low values 0.985 | locus YER111C, strain swi4, hits give low values 0.978 | locus YER155C, strain BEM2 (second series), hits give low values 0.982 | locus YER155C, strain BEM2, hits give low values 0.972 | locus YER167W, strain BCK2, hits give low values 0.989 | locus YFR010W, strain ubp6, hits give low values 0.967 | locus YGL078C, strain dbp3, hits give low values 0.968 | locus YGL086W, strain mad1, hits give low values 0.996 | locus YGL167C, strain pmr1, hits give low values 0.971 | locus YGL173C, strain kem1, hits give low values 0.975 | locus YGL227W, strain vid30, hits give low values 0.982 | locus YGL240W, strain doc1, hits give low values 0.976 | locus YGL248W, strain PDE1, hits give low values 0.969 | locus YGL253W, strain hxk2, hits give low values 0.975 | locus YGR078C, strain PAC10, hits give low values 0.963 | locus YGR135W, strain pre9, hits give low values 0.922 | locus YGR229C, strain SMI1, hits give low values 0.933 | locus YGR252W, strain gcn5, hits give low values 1.05 | locus YHR013C, strain ard1, hits give low values 0.964 | locus YHR027C, strain rpn1, hits give low values 0.967 | locus YHR030C, strain SLT2, hits give low values 0.993 and 0.958 | locus YHR079C, strain IRE1 (second series), hits give low values 0.987 | locus YHR079C, strain IRE1, hits give low values 0.989 | locus YHR094C, strain hxt1, hits give low values 0.99 | locus YHR129C, strain ARP1, hits give low values 0.975 | locus YHR142W, strain chs7, hits give low values 0.979 | locus YHR200W, strain rpn10, hits give low values 0.988 | locus YIL066C, strain RNR3, hits give low values 0.953 | locus YIL073C, strain SPO22, hits give low values 1.02 | locus YIL125W, strain kgd1, hits give low values 0.991 | locus YIR030C, strain dcg1, hits give low values 0.978 | locus YJL092W, strain hpr5, hits give low values 0.98 | locus YJL095W, strain BCK1 (second series), hits give low values 0.963 | locus YJL095W, strain BCK1, hits give low values 0.916 and 0.981 | locus YJL115W, strain asf1, hits give low values 0.96 | locus YJL129C, strain trk1, hits give low values 0.957 | locus YJL134W, strain LCB3, hits give low values 0.969 | locus YJL154C, strain vps35, hits give low values 0.973 | locus YJL164C, strain tpk1, hits give low values 0.997 | locus YJL166W, strain qcr8, hits give low values 0.982 | locus YJL168C, strain set2, hits give low values 0.976 | locus YJL187C, strain SWE1 (second series), hits give low values 0.945 | locus YJL187C, strain SWE1, hits give low values 0.969 | locus YJR043C, strain POL32, hits give low values 1.03 | locus YJR066W, strain TOR1, hits give low values 0.951
